PubChem BioAssay AID1053205 (Broad Institute, 2014)
Results with a measured potency or affinity are listed apart. Inconclusive results are not listed. Unmarked numbers belong to inactive results. Active and inactive are the calls of the source.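 How the source made its calls: active means compounds lowering the FRET ratio whose fitted half-maximal concentration is at most twice their top tested dose; inconclusive means flat partial drop between 30 and 70 percent, or bad fit; inactive means the rest.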

Molecular target: Voltage-dependent L-type calcium channel subunit alpha-1D (Homo sapiens) (UniProt Q01668)
Sequence (Q01668 whole entry, looked up): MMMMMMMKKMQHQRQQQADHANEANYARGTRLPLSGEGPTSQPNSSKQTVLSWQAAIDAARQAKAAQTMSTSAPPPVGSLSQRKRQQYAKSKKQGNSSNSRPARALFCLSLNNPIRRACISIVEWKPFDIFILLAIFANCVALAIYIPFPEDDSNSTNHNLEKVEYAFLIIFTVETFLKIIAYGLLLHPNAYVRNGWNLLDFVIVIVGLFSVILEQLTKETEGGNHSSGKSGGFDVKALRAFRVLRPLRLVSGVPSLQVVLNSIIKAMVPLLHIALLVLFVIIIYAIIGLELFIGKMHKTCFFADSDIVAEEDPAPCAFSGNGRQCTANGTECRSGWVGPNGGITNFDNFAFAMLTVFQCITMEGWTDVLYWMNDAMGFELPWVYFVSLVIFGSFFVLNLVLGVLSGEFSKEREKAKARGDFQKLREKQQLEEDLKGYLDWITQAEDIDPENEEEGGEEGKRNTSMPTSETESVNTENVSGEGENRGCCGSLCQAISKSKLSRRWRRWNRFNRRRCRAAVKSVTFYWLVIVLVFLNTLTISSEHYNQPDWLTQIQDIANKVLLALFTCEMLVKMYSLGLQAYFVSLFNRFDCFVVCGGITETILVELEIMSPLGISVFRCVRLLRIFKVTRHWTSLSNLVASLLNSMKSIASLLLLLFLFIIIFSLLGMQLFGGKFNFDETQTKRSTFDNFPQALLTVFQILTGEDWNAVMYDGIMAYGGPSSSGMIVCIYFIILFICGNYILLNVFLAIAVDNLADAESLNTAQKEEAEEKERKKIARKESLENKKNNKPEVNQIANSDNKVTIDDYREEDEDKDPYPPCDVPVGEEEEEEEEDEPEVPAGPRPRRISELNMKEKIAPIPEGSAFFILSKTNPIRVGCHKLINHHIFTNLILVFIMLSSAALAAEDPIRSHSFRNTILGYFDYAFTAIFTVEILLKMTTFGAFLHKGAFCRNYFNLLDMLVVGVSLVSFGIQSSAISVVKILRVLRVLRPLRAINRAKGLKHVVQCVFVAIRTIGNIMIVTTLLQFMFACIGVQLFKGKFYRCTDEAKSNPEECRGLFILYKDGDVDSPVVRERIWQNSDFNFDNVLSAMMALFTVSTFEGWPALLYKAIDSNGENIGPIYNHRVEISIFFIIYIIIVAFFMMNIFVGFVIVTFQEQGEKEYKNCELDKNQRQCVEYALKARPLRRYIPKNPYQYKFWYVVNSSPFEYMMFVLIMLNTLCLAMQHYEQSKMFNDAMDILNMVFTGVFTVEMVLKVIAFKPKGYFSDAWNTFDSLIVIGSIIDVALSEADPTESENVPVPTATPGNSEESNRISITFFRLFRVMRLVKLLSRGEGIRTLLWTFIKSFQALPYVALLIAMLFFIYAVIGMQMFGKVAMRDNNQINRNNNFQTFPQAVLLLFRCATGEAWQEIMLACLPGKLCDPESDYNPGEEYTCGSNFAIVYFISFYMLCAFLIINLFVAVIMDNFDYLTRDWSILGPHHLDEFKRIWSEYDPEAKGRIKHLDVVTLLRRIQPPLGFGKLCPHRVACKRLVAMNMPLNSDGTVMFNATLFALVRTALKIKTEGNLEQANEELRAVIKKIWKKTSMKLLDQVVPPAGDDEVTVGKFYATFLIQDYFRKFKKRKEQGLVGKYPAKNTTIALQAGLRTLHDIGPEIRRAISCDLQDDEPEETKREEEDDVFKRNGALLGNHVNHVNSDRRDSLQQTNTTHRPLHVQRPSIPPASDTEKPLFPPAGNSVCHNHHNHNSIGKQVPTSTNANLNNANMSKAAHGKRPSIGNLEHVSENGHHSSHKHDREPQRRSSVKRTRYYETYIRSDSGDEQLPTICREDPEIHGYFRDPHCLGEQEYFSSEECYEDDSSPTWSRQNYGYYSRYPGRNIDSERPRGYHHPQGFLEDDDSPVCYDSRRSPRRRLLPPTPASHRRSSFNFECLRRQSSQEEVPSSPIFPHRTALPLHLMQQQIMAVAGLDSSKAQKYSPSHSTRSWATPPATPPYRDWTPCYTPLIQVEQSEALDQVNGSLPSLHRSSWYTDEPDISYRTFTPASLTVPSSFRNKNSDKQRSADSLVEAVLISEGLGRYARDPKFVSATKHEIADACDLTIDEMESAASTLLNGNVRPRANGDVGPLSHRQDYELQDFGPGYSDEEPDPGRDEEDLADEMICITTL
Assay: inhibitors of CaV1.3 ICDI-IQ binding, dose response, cell-based, HEK293, YFP-IQ/CFP-ICDI FRET, cherry-picks (AID 1053205);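 further: 0% = median of neutral control wells and -100% = median of positive control wells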
Conditions: HEK293 YFP-IQ/CFP-ICDI FRET ratio, 10 min; series mostly up to 35 µM

Structure (SMILES)	outcome	FRET change, negative = inhibition
CC(=O)c1cccc(-c2ccnc3c2CC(C(=O)NCc2ccc(F)c(F)c2)O3)c1 (stereo unspecified)	inactive	–
Cc1c(C(=O)NCc2cccc(C(F)(F)F)c2)sc(=O)n1Cc1ccc(C(=O)N(C)C)cc1	inactive	–
CCN(CC)c1ccc2cc(S(=O)(=O)c3ccc(Cl)cc3)c(=O)oc2c1	inactive	–
CCN1/C(=C/c2sc(-c3ccccc3C)c[n+]2C)Sc2ccccc21	–	148% [at 8 µM]
CC1CCN(C(=O)COc2cccc3c2CCN(Cc2ccccc2)C3=O)CC1	inactive	–
Clc1cccc(CN2CCN(Cc3nc(CCc4ccccc4)no3)CC2)c1	inactive	–
COC(=O)C1=CN(Cc2ccc(OC)c(OC)c2)C=C(C(=O)OC)C1c1cccc(F)c1	inactive	–
Cc1cc(-c2ccccc2)c2ccc(NC(=O)C(C)(C)C)nc2n1	inactive	–
CCOc1ccc2nc(NCCCNS(=O)(=O)c3ccc(C)cc3)c(C#N)cc2c1	inactive	–
CCOc1ccc(S(=O)(=O)Nc2ccc(C(=O)N(CC)CC(=O)NCc3cccs3)cc2)cc1	inactive	–
COc1ccccc1N1CCN(C2CCC(C)CC2)CC1 (stereo unspecified)	inactive	–
COc1ccccc1NS(=O)(=O)c1cc(NC(=O)CCNC(C)=O)ccc1C	inactive	–
Cc1ccc(-c2nc3ccsc3c(=O)[nH]2)cc1	inactive	–
N=c1oc2cc(O)ccc2cc1C(=O)Nc1ccc(Br)cc1	inactive	–
CCCCCCSc1cc(-c2nc3cc(C)ccn3c2NCCCC)ccc1OC	inactive	–
CSC1=NSC2=NC(=O)/C(=C/c3coc4ccc(O)cc4c3=O)C(=N)N12	inactive	–
O=c1[nH]c2ccccc2nc1/C=C/c1ccccc1	inactive	–
C=CCn1c(=N)c(C#N)cc2c(=O)n3ccccc3nc21	inactive	–

Structure (SMILES)	outcome	FRET change, negative = inhibition
Cc1cccn2c(=O)c3cc(C(=O)NC(C)c4ccccc4)c(=N)n(CCCn4ccnc4)c3nc12 (stereo unspecified)	inactive	–
CCOC(=O)c1cc2c(=O)n3cccc(C)c3nc2n(CC(C)C)c1=NC(=O)c1ccco1	–	159% [at 8 µM]
COc1c(Cl)cc(-c2noc(C)c2C(=O)NCc2ccc3c(c2)OCO3)cc1Cl	inactive	–
O=C(Cn1ccc([N+](=O)[O-])n1)N1CCCCCC1	inactive	–
C=CCN1C(=S)CC(c2ccccc2)=Nc2ccccc21	inactive	–
O=C(NCc1nnnn1-c1ccc(Cl)cc1)C1CC(=O)N(c2ccc(F)cc2)C1 (stereo unspecified)	inactive	–
Nc1ccc(C#Cc2ccc3c(=O)c4ccccc4oc3c2)cc1	inactive	–
CCCOc1ccc(C(=O)NNC(=S)NC(=O)c2ccco2)cc1	inactive	–
Cc1ccc(-n2nnnc2CNC(=O)C(=O)c2c[nH]c3ccccc23)cc1C	inactive	–
N#C/C(=C\c1ccco1)C(=O)Nc1cccc2ncccc12	inactive	–
CC(C)c1ccc(/C=C2\Oc3c(ccc(O)c3CN3CCN(C)CC3)C2=O)cc1	inactive	–
O=C(Nc1ccc(-c2ccco2)cc1)C1CCCN(Cc2ccco2)C1 (stereo unspecified)	inactive	–
Cc1ccc(C(=O)OCC(=O)Nc2c(C)nn(-c3ccccc3)c2C)c(O)c1	inactive	–
Cc1cc(C)nc(SCC(=O)Nc2ccc(S(=O)(=O)Nc3onc(C)c3C)cc2)n1	inactive	–
Cc1c(C=O)c2ccccn2c1C(=O)c1cccs1	inactive	–
O=C(O)c1cccc(NC(=O)c2cn(-c3ccccc3)nc2-c2cccc(Br)c2)c1	inactive	–
CCc1nc2ccc(C(=O)NCCc3c[nH]c4ccccc34)cn2c1N(C=O)CCC(C)C	inactive	–
COc1ccccc1C1C2=C(CC(C)(C)CC2=O)N(CC(=O)O)C2=C1C(=O)CC(C)(C)C2	inactive	–
